Bioassay records as filed in PubChem BioAssay.
This is one part of a sample in which hits are shown more often than they occur.
KDM5B inh: blocks human KDM5B histone demethylase activity; KDM5B demethylase, FDH-coupled NADH fluorescence (FDH is formaldehyde dehydrogenase); Potency, µM (highest dose often 57.7 µM), hits mostly inhibitors; hit rate 2.6% among 220,000; active = well fitted inhibition curve with a large enough effect; also: nearly all actives have a fitted effect of over 70% in size
Target sequence (Q9UGL1 whole entry, looked up): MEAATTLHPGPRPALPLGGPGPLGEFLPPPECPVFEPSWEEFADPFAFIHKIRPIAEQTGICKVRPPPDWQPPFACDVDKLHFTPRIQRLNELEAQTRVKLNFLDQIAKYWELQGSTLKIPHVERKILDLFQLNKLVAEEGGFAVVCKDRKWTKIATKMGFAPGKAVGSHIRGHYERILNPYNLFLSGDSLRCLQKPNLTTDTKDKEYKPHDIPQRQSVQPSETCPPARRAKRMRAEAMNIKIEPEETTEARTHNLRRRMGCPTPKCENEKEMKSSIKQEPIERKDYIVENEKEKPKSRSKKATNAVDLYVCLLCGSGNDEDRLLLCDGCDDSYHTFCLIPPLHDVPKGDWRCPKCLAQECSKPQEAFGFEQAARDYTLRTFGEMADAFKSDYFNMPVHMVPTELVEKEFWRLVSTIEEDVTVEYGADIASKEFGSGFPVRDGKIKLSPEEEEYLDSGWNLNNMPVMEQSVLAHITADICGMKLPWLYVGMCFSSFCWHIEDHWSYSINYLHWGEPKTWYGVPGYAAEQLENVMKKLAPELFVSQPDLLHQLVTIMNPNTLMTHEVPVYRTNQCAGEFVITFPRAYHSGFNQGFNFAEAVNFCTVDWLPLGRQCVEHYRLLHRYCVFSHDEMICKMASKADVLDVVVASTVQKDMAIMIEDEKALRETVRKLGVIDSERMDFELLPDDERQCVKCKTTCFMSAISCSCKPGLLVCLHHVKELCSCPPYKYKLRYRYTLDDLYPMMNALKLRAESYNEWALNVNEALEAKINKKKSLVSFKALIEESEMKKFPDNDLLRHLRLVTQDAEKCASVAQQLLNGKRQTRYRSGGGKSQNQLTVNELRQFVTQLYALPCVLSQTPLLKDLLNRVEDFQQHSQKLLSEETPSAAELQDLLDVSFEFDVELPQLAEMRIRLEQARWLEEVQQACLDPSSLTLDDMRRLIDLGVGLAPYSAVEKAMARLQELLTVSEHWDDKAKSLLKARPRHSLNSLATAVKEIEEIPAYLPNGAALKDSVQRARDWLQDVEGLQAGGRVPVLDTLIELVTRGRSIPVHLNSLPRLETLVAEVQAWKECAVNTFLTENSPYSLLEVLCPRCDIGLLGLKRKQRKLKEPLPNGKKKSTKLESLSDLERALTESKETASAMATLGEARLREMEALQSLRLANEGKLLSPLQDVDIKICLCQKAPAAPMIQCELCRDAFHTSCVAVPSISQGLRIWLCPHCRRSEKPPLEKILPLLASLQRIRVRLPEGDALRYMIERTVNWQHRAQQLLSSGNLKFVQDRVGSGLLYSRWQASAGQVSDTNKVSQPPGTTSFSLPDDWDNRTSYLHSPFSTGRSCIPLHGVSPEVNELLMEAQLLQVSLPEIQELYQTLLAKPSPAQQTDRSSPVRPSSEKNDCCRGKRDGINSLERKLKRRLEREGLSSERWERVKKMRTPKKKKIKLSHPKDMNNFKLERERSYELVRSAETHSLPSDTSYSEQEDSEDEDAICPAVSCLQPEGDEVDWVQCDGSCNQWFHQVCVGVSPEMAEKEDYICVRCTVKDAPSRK
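Compound dilutions met 200 nM (final) KDM5BΔAP for 10 min at room temperature before substrate addition. The substrate mix held 12.5 µM H3K4me3 with cofactors 25 µM α-ketoglutarate and 50 µM Fe²⁺. NADH signal gain over 30 min defined activity.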
Hits are given with their value; - = inactive; [ ] = another dose, or the depositor's remark.

SMILES | KDM5B inh
COc1ncccc1-c1cnc2[nH]cc(CC(=O)N3CCOCC3)c2c1 | 35.5µM
COc1ccc([S+](=O)([O-])c2nnn3c2nc(NCc2ccc(F)cc2)c2ccccc23)cc1 | -
COC(=O)C(CC(C)C)NC(=O)C(Cc1ccccc1)NC(=O)OC(C)(C)C (stereo not given) | -
CCCCCCN1CCC2(CC1)Cc1ccccc1CNC2=O | -
CC(C)C(=O)NCC(=O)O | -
N#Cc1cccc(NC(=O)c2cc(Cl)cc(Cl)c2)c1 | -
COc1cccc(C(=O)NCC2CCCN(Cc3cccnc3)C2)c1OC (stereo not given) | -
COCC(=O)N1N=C(c2ccc3c(c2)OCO3)CC1c1ccc2nccnc2c1 (stereo not given) | -
COCCN1C(=O)c2ccccc2C(C(=O)Nc2ccc(OC)cc2)C12CCCC2 (stereo not given) | 16µM
CCOP(=O)(OCC)c1nc(Cc2ccc(OC)cc2)oc1NCc1cccnc1 | -
COc1cccc(-c2cc3c(=O)n(CC(O)c4ccccc4)ccn3n2)c1 (stereo not given) | 28.2µM
COc1ccc(Nc2cc(-n3ncc(C(C)=O)c3C)nc(C)n2)cc1 | -
COc1ccc(OC)c(NC(=O)Cn2c(N3CCc4ccccc4C3)nc(C)cc2=O)c1 | 28µM
COc1ccc(CNC(=O)c2cc3n(n2)CC(c2ccc4c(c2)OCO4)OC3)cc1OC (stereo not given) | 25.1µM
Cc1ccc(-c2nc(-c3nnn4c3COC(c3ccc(Cl)cc3)C4)no2)s1 (stereo not given) | -
COc1ccc(NC(=O)N2CCc3nc4cc(-c5ccccc5)[nH]n4c(=O)c3C2)c(C)c1 | 10µM
CC1=C[C@@H](CN2CCOCC2)[C@H](C(C)C)C[C@H]1Cc1nnc(C)o1 | -
CC(C)CCNc1nc(C(=O)OCC(=O)NC(=O)NCC(C)C)cs1 | -
COCCNC(=O)Cn1ccn2nc(-c3ccc(F)cc3)c(CO)c2c1=O | -
Cc1ccc(NC(=O)Cn2ccn3nc(-c4ccccc4)c(CO)c3c2=O)c(C)c1 | 31.6µM
CN1CCN(c2ccc(NC(=O)c3ccccc3Cl)nc2)CC1 | -
O=C(COc1ccc(S(=O)(=O)NC2CCCC2)cc1)NCc1ccncc1 | -
Cc1noc(C)c1C(=O)OC(C)C(=O)NC1CCCC1 (stereo not given) | -
CS(=O)(=O)c1ccc(-c2nc(C(=O)N3CCCC3)n3ccccc23)cc1 | -
COc1cccc(-c2cc3c(=O)n(CCNC(=O)Cc4ccc(F)cc4)ccn3n2)c1 | -
SMILES | KDM5B inh
O=C(COc1ccccc1Cl)NC1CCCN(c2ncccn2)C1 (stereo not given) | -
Cc1ccc(/C=C(/C#N)c2ccc(C(F)(F)F)cn2)s1 | -
OC1CC(c2cc(NCCCn3ccc4ccccc43)ncn2)C1 (stereo not given) | -
COc1ccc(N2CC(c3noc(-c4cc(C)cc(C)c4)n3)CC2=O)cc1OC (stereo not given) | -
CS(=O)(=O)Nc1ccccc1NC(=O)CCCc1ccccc1 | -
CCc1noc(-c2ccn3c(CNC(=O)c4ccc(F)cc4)nnc3c2)n1 | 13µM
Cc1ccc(Cl)cc1NC(=O)c1nc2ccccc2nc1N1CCN(C)CC1 | -
CC(C)c1nc2nccc(-c3ccc(F)cc3)n2n1 | 28µM
Cn1nc(C(=O)N2CCOCC2)cc1C(=O)Nc1cccc(F)c1 | -
CCCc1noc(CCC(=O)Nc2ccc(OC)c(OC3CCCC3)c2)n1 | -
Cc1ccc2c(CN3C(=O)C(=O)N(C4CCCC4)C3=O)cc(=O)oc2c1C | -
O=C(NCc1cccs1)c1cc(C2CC2)nc2onc(C3CCNCC3)c12 | -
CN(C)c1cccc(-c2cnc(NC(=O)C3CCOCC3)c3c2CCO3)c1 | -
C(=N\N=C(c1ccccc1)c1ccccc1)/c1cccs1 | -
O=C(Nc1ccccc1)N(Cc1ccc(Cl)cc1)c1ccccn1 | -
Cc1nc(C#N)c(N2CCN(C(=O)CN3CCCCC3)CC2)o1 | -
CCOC(=O)c1cnc2c(Cl)cccc2c1Nc1cccc(C)c1 | -
Cc1ccc(-c2c(NC(=O)c3ccco3)oc3ccc(Cl)cc3c2=O)cc1 | -
CN(C)CC(O)COc1ccc(NC(=O)Nc2ccccc2F)cc1 (stereo not given) | -
Cc1ccoc1C(=O)N[C@@H]1CN(c2ncccn2)C[C@H]1CO | 25µM
Cc1nnc(N2CC[C@H](N3CCOCC3)[C@H](CCC(=O)O)C2)c2ccccc12 | -
CCCn1c(C)cnc1CC1CCN(C(=O)NC)C1 (stereo not given) | -
Cc1noc2c(-c3cccnc3NCc3cnccn3)cc(-c3ccccc3)nc12 | 32µM
CS(=O)(=O)c1ccc(-c2ccc(CN3CCOCC3)cn2)cc1 | -
COCCCn1cnc2cccnc21 | -
SMILES | KDM5B inh
COCCC(=O)N1CCc2c(n(Cc3ccc(OC)cc3)n(Cc3ccccc3)c2=O)C1 | -
CCOc1ccc(-c2cc3c(=O)n(CCNC(=O)c4ccc5c(c4)OCO5)ccn3n2)cc1 | -
CCOC(=O)c1c(S(=O)(=O)NCC(=O)N2CCC(C)CC2)c(C)n(C)c1C | -
O=C1c2ccccc2C(=O)N1CCSc1ncc(C(F)(F)F)cc1Cl | -
CNC(=O)c1cc(-c2ccc(CO)cc2)cc2c1OCCN2Cc1cccnc1 | 28µM
COc1cccc(N2CCN(C(=O)c3cn(-c4ccccc4)nc3-c3cccnc3)CC2)c1 | -
O=C1CC2(CCN(C(=O)c3cnn4ccccc34)CC2)CN1Cc1ccccc1 | 20µM
O=C(/C=C/c1ccc(OCCCF)cc1)N1CCN(Cc2ccccc2)CC1 | -
COc1ccc(NC(=O)C2CCN(C(=O)c3ncn4c3COC(c3ccccc3)C4)CC2)cc1Cl (stereo not given) | -
COCc1ccc(C(=O)N2CCc3[nH]nc(-c4ccccc4F)c3C2)s1 | -
CN(C)c1ccc(-c2nc(C3CCOC3)no2)cc1 (stereo not given) | -
COc1ccc(NC(=O)N2CCC3(CCNCC3)C2)cc1 | -
CCN(Cc1nc(COC)no1)Cc1cn[nH]c1-c1ccc(F)cc1 | -
O=C(Cc1ccsc1)NCc1ccccc1 | -
CCOP(=O)(OCC)c1nc(-c2ccc([N+](=O)[O-])cc2)oc1NCc1ccc(F)cc1 | -
Cc1cccc(N2NC3(CCCC(C)C3)NC2=S)c1C (stereo not given) | -
Cc1cccc(C)c1NC(=O)CO/N=C/c1ccccc1O | -
COc1ccc(-c2cc3c(=O)n(CCNC(=O)c4cccc(OC)c4OC)ccn3n2)cc1 | 25µM
CSc1ccc(NC(=O)c2cc3c(s2)CN(C2CC2)C3)cc1 | 22.4µM
CN1c2cccnc2CN(Cc2ccccn2)CC[C@H]1CO | -
COc1cc(Nc2ccc3nnc(-c4ccc(C)cn4)n3n2)cc(OC)c1OC | -
CCCCCCCCS(=O)CCCCCCCO (stereo not given) | -
CCC(Sc1nc2ncccc2[nH]1)C(=O)Nc1cccc(OC)c1 (stereo not given) | -
COc1cccc(-c2nc3ccccc3c(=O)o2)c1 | -
COc1cc(CNC(=O)c2cc3cccc(OC)c3oc2=O)ccc1OC(F)F | -
SMILES | KDM5B inh
COc1ccc(-c2cc3c(=O)n(CCNC(=O)c4c(F)cccc4F)ccn3n2)cc1 | 22µM
Cc1cc2cc(-c3c(C)noc3C)nc(NCc3ccccc3)c2o1 | -
O=C(/C=C/c1ccccc1F)N1CCN(c2ccccn2)CC1 | -
Cc1cnc(C(=O)NC2CCc3nn(CC4CC4)c(=O)n3CC2)cn1 (stereo not given) | -
CCC(=O)N1CCCCCCNC(=O)[C@@H]2C[C@@H](C(=O)N3CCN(c4ccccn4)CC3)C[C@@H]21 | 28.2µM
COc1ccc(-c2nc3c(C)cccc3cc2CN2CCC(O)CC2)cc1OC | -
CSc1ccc(CCNC(=O)Cn2c(=O)c(=O)n(C)c3ccccc32)cc1 | -
